This note sets out measurements from PubChem BioAssay AID624297 (National Center for Advancing Translational Sciences (NCATS), 2012).

Structures are written as SMILES. In all, about 340,000 compounds went through this assay and about 6,200 (1.8%) were called active. Entries that show only a call come without a potency. About 10% were inconclusive and are not listed. This is one part of a sample in which actives are shown more often than they occur. Calls come from the whole dose curve; as a rule, active = well fitted activation curve with a large enough effect; inconclusive = small, poorly fitted or top-dose-only effect; inactive = no such curve, though single readings can be large or run the other way.
Potency is the fitted concentration of half-maximal effect.

The experiment is described as follows: A quantitative high throughput screen for small molecules that induce DNA re-replication in SW480 colon adenocarcinoma cells. Note: nearly all actives have a fitted effect of over 55% in size. The conditions noted are these: Hoechst DNA content imaging, 48 h; series mostly up to 46.1 µM. The method in brief: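 DNA re-replication was detected as more nuclei of elevated Hoechst intensity after 48 hr exposure to compound (23 nL pinned per well of 250 cells).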
For `CCCNC(=O)CSc1nc(Cc2ccccc2)nc2ccccc12`, the Potency is 9.2 µM (active).
Next, `Cc1ccc(/C=N/NC(=S)NC2CCCCC2)o1`: “inactive”.
Regarding `COc1ccc(NC(=O)CN(C)C(=O)c2cccc(S(=O)(=O)N3CCN(c4ccccc4)CC3)c2)cc1`, the Potency entry was “inactive”.
For the compound `CC1CCCCC12NC(=O)N(CC(=O)OCc1c(F)cccc1Cl)C2=O` (configuration not stated), the Potency entry was “inactive”.
On to `Cn1ccc(NC(=O)Nc2ccc(Cl)cc2)n1`, for which the Potency entry is “inactive”.
As for `COc1ccc(-c2onc(C)c2-c2ccc3c(c2)OCCO3)c(O)c1`, the figure is 14.6 µM (active); as for `NC(=O)C1(Nc2ccccc2Cl)CCCC1`, “inactive”; as for `CC1O[C@@H](OC2C(O)C(C)O[C@H](OC(=O)[C@]34CCC(C)(C)C[C@H]3C3=CCC5[C@@]6(C)CC(O)C(O[C@@H]7OC(CO)C(O)[C@@H](O)[C@@H]7O)[C@@](C)(C(=O)O)C6CC[C@@]5(C)[C@]3(CO)CC4)C2O[C@H]2OC(C)[C@@H](O[C@@H]3OCC(O[C@@H]4OC(CO)C(O)[C@H](O)C4O)[C@@H](O)[C@@H]3O)[C@H](O)C2O)C(O)C(O)C1O` (some centres not stated), “inactive”.
As for `CCN1C[C@@H]2[C@@H]3C(=O)N(Cc4ccccc4)C(=O)[C@@H]3[C@](C)(C1=O)N2C(=O)c1ccc(C(C)(C)C)cc1`, the entry is “inactive”; as for `O=C(CNS(=O)(=O)c1ccc2c(c1)OCCCO2)N1CCN(c2ccc(F)cc2)CC1`, “inactive”.
In the case of `O=C(NN=Cc1ccccc1)c1ccccc1`, the Potency entry is “inactive”.
Turning to `OCC1(CO)CC2(C1)CC(CO)(CO)C2`, the Potency entry is “inactive”.
Consider `COc1cc(/C=C2\CCCc3c2nc2ccccc2c3C(=O)O)cc(Cl)c1O`, for which the Potency result is “inactive”.
For `Cc1ccc(S(=O)(=O)n2oc(=O)c(C3CCCCC3)c2N)cc1`, the Potency result is “inactive”.
Next, `CCCCSc1nc2ccccc2[nH]1`: “inactive”.
Regarding `O=C(Nc1cccc(S(=O)(=O)N2CCOCC2)c1)C12CC3CC(CC(C3)C1)C2`, the Potency result was “inactive”.
For `Cc1cccc(C(=O)N[C@H](C(=O)NCc2cccs2)C(C)C)c1`, the Potency result is “inactive”.
Take `COc1ccc(-c2csc(NC3OC(=O)c4ccccc43)n2)cc1` (configuration not stated): the Potency entry was “inactive”.
As for `COC(=O)COc1cccc2c(=O)n(CC(=O)NCc3ccccc3)ccc12`, the figure is 2.59 µM (active); as for `FC(F)(F)c1cnc(Oc2ccccc2-c2nnc(-c3ccc(Cl)cc3)o2)c(Cl)c1`, “inactive”.
For `COc1ccc(C(CCN(Cc2ccc(OC)c(OC)c2)C(=O)CCl)c2ccccc2)cc1` (configuration not stated), the Potency is 23.1 µM (active).
As for `CC1CN(Cc2ccccc2)C(=S)NC1=O` (configuration not stated), the entry is “inactive”; as for `Cc1ccc(/C=N/NC(=O)c2sccc2OCc2ccc(F)cc2)cc1`, 16.4 µM (active); as for `Cc1cc(NC(=O)CN2C(=O)NC(CC(C)C)C2=O)no1` (configuration not stated), “inactive”.
Consider `CCc1cc2c(=O)n(-c3ccccc3)c(SCC(=O)O)nc2s1`, for which the Potency is 18.4 µM (active).
For the compound `CCO[C@@H]1OC(C(N)=O)=C[C@H](c2ccc(Br)cc2)[C@H]1CCCO`, the Potency entry was “inactive”.
Next, `COc1ccc2ccccc2c1/C=N/NC(=O)c1cc(C)[nH]n1`: “inactive”.
